According to the supplement of paper PMC7411054:
Counter-ions that a name gives are not always drawn.

Experiments:
Assay in all cases: phenotypically active (imaging signature differs from DMSO and reproducible) at any of 0.3-9 uM (binary (1 = active, 0 = inactive)); higher = active
Conditions in all cases: treatment time: 24 h
[1] = tested on: A549-ACTB-RAB5A
Method in brief: (§1)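 Each of fifteen gene-edited A549, HepG2 and WPMY1 reporter lines, marked with BFP for segmentation and GFP and RFP/FusionRed, was treated in four wells at 0.3, 1, 3 or 9 µM for 24 h prior to live imaging. Normalisation of per-well live-cell features used solvent control wells. Deviation needed ≥3 of 4 wells beyond the 95th percentile of control Euclidean distances, and reproducibility needed a median replicate Pearson correlation above the 95th percentile of non-replicates. Both were required for phenotypic activity.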

[2] = tested on: A549-CANX-COX4
Method in brief: as §1

[3] = tested on: A549-GM130-SQSTM1
Method in brief: as §1

[4] = tested on: A549-TP53BP1-CLTA
Method in brief: as §1

[5] = tested on: A549-TUBA1B-RELA
Method in brief: as §1

[6] = tested on: HepG2-ACTB-RAB5A
Method in brief: as §1

[7] = tested on: HepG2-CANX-COX4
Method in brief: as §1

[8] = tested on: HepG2-GM130-SQSTM1
Method in brief: as §1

[9] = tested on: HepG2-TP53BP1-CLTA
Method in brief: as §1

[10] = tested on: HepG2-TUBA1B-RELA
Method in brief: as §1

[11] = tested on: WPMY1-ACTB-RAB5A
Method in brief: as §1

[12] = tested on: WPMY1-CANX-COX4
Method in brief: as §1

[13] = tested on: WPMY1-GM130-SQSTM1
Method in brief: as §1

[14] = tested on: WPMY1-TP53BP1-CLTA
Method in brief: as §1

[15] = tested on: WPMY1-TUBA1B-RELA
Method in brief: as §1

Measured: phenotypically active

CCCC(=O)Nc1ncnc2c1ncn2[C@@H]1O[C@@H]2COP(=O)(O)O[C@H]2[C@H]1OC(=O)CCC [Dibutyryl-cAMP, sodium salt]
inactive: [1] 0 | [2] 0 | [3] 0 | [4] 0 | [5] 0 | [6] 0 | [7] 0 | [8] 0 | [9] 0 | [10] 0 | [11] 0 | [12] 0 | [13] 0 | [14] 0 | [15] 0

CN(C)CCOC(c1ccc(Cl)cc1)c1ccccn1 (stereo not given) [carbinoxamine]
inactive: [1] 0 | [2] 0 | [3] 0 | [4] 0 | [5] 0 | [6] 0 | [7] 0 | [8] 0 | [9] 0 | [10] 0 | [11] 0 | [12] 0 | [13] 0 | [14] 0 | [15] 0

C[N+]1(C)CCC(=C(c2ccccc2)c2ccccc2)CC1 [diphemanil]
inactive: [1] 0 | [2] 0 | [3] 0 | [4] 0 | [5] 0 | [6] 0 | [7] 0 | [8] 0 | [9] 0 | [10] 0 | [11] 0 | [12] 0 | [13] 0 | [14] 0 | [15] 0

O=C(NCC1CCCCN1)c1cc(OCC(F)(F)F)ccc1OCC(F)(F)F (stereo not given) [flecainide]
inactive: [1] 0 | [2] 0 | [3] 0 | [4] 0 | [5] 0 | [6] 0 | [7] 0 | [8] 0 | [9] 0 | [10] 0 | [11] 0 | [12] 0 | [13] 0 | [14] 0 | [15] 0

CC(C)(C)NCC(O)c1ccc(O)c(CO)c1 (stereo not given) [albuterol]
inactive: [1] 0 | [2] 0 | [3] 0 | [4] 0 | [5] 0 | [6] 0 | [7] 0 | [8] 0 | [9] 0 | [10] 0 | [11] 0 | [12] 0 | [13] 0 | [14] 0 | [15] 0

N=C(N)NC(=O)Cc1c(Cl)cccc1Cl [guanfacine]
inactive: [1] 0 | [2] 0 | [3] 0 | [4] 0 | [5] 0 | [6] 0 | [7] 0 | [8] 0 | [9] 0 | [10] 0 | [11] 0 | [12] 0 | [13] 0 | [14] 0 | [15] 0

CNC(=O)COC(=O)N1CCC(CCc2ccc(Cl)cc2)CC1
inactive: [1] 0 | [2] 0 | [3] 0 | [4] 0 | [5] 0 | [6] 0 | [7] 0 | [8] 0 | [9] 0 | [10] 0 | [11] 0 | [12] 0 | [13] 0 | [14] 0 | [15] 0

O=C1N[C@@H]2[C@@H](O)[C@@H](O)[C@H](O)[C@@H](CO)N2C1=O [Kifunensine]
inactive: [1] 0 | [2] 0 | [3] 0 | [4] 0 | [5] 0 | [6] 0 | [7] 0 | [8] 0 | [9] 0 | [10] 0 | [11] 0 | [12] 0 | [13] 0 | [14] 0 | [15] 0

COC(=O)/C=C/c1cccc(N(Cc2ccc(-c3ccc(N(C)C)cc3)cc2)C(=O)C2CCCCC2)c1 [fexaramine]
inactive: [1] 0 | [2] 0 | [3] 0 | [4] 0 | [5] 0 | [6] 0 | [7] 0 | [8] 0 | [9] 0 | [10] 0 | [11] 0 | [12] 0 | [13] 0 | [14] 0 | [15] 0

O=C1CCc2cc(OCCCCc3nnnn3C3CCCCC3)ccc2N1 [Cilostazol]
inactive: [1] 0 | [2] 0 | [3] 0 | [4] 0 | [5] 0 | [6] 0 | [7] 0 | [8] 0 | [9] 0 | [10] 0 | [11] 0 | [12] 0 | [13] 0 | [14] 0 | [15] 0

C(=C/c1ccccc1)/CN1CCN(C(c2ccccc2)c2ccccc2)CC1 [cinnarazine]
inactive: [1] 0 | [2] 0 | [3] 0 | [4] 0 | [5] 0 | [6] 0 | [7] 0 | [8] 0 | [9] 0 | [10] 0 | [11] 0 | [12] 0 | [13] 0 | [14] 0 | [15] 0

Cc1cc(C)nc(SCC(=O)Nc2ncc(Cc3cccc4ccccc34)s2)n1
inactive: [1] 0 | [2] 0 | [3] 0 | [4] 0 | [5] 0 | [6] 0 | [7] 0 | [8] 0 | [9] 0 | [10] 0 | [11] 0 | [12] 0 | [13] 0 | [14] 0 | [15] 0
